# From ChEMBL document CHEMBL4513216, “Probing the Open Global Health Chemical Diversity Library for Multistage-Active Starting Points for Next-Generation Antimalarials” (ACS Infect Dis, 2020)
# Among all 69,000 compounds or so, about 8,600 (12%) showed an effect of 50% or more. The sample as a whole holds a higher share of strong results than the screen did.
# Tested on: Plasmodium berghei
# Test: Screen against P. berghei liver stage (PbLuc), transformed with Luciferase, at 10uM
# Type: functional, HepG2
# Details: tested at 10 uM
row,SMILES,INHIBITION
1,CNC(=O)[C@@H]1[C@@H](c2ccccc2)CN2CCN(Cc3ccccn3)C[C@H]12,20%
2,CN1CC(=O)N(c2ccsc2)CC12CCN(S(=O)(=O)C1CC1)C2 (stereo not given),-6.23%
3,CC1N(C)C(=O)COC12CCN(Cc1ccsc1)CC2 (stereo not given),63%
4,O=C1C[C@H]2[C@H](CCN2C(=O)c2ccno2)N1CC1CC1,41.4%
5,CCn1cnnc1CNC(=O)N1CCN(Cc2ccco2)CC1,-2.19%
6,N#Cc1cccnc1N1CCN(C(=O)c2cccs2)CC1,9.16%
7,Cc1ccc(CN2CC(C(=O)Nc3ccccc3)C3(CCOCC3)C2)o1 (stereo not given),-24.9%
8,O=C([C@H]1CC[C@@H]2[C@@H](CCN2C2CCOCC2)O1)N1CCOCC1,25.6%
9,CCNc1cc2c(nn1)CCN(C(=O)c1cc(C)n(C3CC3)c1C)C2,35.9%
10,Cc1cccc(CN2C(=O)CC[C@@H]3[C@H]2CCN3CC2CCOCC2)n1,38.1%
11,CN1C[C@@H](c2cccc(F)c2)[C@H]2[C@H]1CCCCCN2C(=O)C1CC1,12.2535%
12,CCCc1cncnc1N1CCC(NCCc2ccc(O)cc2)CC1,49.9%
13,Cc1ccc(C(N)=O)c(N2Cc3cnc(C(C)(C)C)nc3C2)n1,17.1%
14,Cn1cnc2c1CCN(Cc1csc(-c3ccccc3F)n1)C2,70.7%
15,CCn1cc(-c2nccnc2C2CCCN(C(C)=O)C2)cn1 (stereo not given),-14.2%
16,O=C1NCCN1C1CCN(Cc2coc(-c3ccccc3)n2)CC1,33.3%
17,CN(C)C(=O)C1CN(Cc2ccsc2)Cc2ccnn2C1 (stereo not given),52.6%
18,COc1ccc(C(=O)N2Cc3c(Cn4ccnc4)nn(C)c3C2)cc1,32.4%

row,SMILES,INHIBITION
1,CCN1CCOC(CNCc2csc(C)n2)C1 (stereo not given),-65.3%
2,Cc1cc(NC(=O)CN2CCCC2c2noc(C(C)C)n2)n(C)n1 (stereo not given),6.81%
3,Cc1cc(C)c2nc(CN3CCC(CN)C3)cc(O)c2c1 (stereo not given),-8.75%
4,CCn1ncnc1CN1CCc2[nH]cnc2C1CCc1ccccc1 (stereo not given),1.94%
5,Cc1ccc(CN2CC[C@H]3[C@H]2CCN3S(C)(=O)=O)s1,58.7%
6,CCc1nnsc1C(=O)NC1CCN(c2ccccn2)CC1,-7.9%
7,NC(=O)c1cc2c(nc1CCOc1ccc(F)cc1)CCC2,31.2%
8,CCCc1nc(C)cc(NCc2ccc(S(N)(=O)=O)cc2)n1,18.5%
9,COc1ccc(NC(=O)CCN2CC=C(c3cnn(C)c3)CC2)cc1Cl,-37.2%
10,Cc1noc(C(C)C)c1C(=O)NCCN1CCOCC1,-31.8%
11,CCc1nnc2n1CCN(C(=O)c1cnc(C3CC3)s1)C2,13.9%
12,COCc1noc(-c2ccc(N(C)Cc3c(C)n[nH]c3C)nc2)n1,56.9%
13,Cc1cc2nc(C(C)C)cc(NCCc3ccncc3)n2n1,34%
14,COc1ccc(F)cc1S(=O)(=O)NCCn1cnc(C)cc1=O,41.7%
15,CCSCCC(C)N(C)C(=O)c1ccc(C)o1 (stereo not given),85.2%
16,CSc1nsc(NC(=O)c2cc(C3CC3)nn2C)n1,-64.85%
17,CC(C)NC(=O)N1CCc2c(CNc3ncccn3)cncc2C1,-41.4%
